Several values for one entry are separate records, joined by “and”; a condition that tells them apart may be missing. Equal values may be shown once. A number with no mark means an inactive call. Records with an inconclusive call do not appear. Entries that show only a call come without a potency. Activity calls are given as the source filed them. Unless noted, calls follow the shape of the dose curve; as a rule, active = well fitted curve in the direction sought with a large enough effect in the repeat runs; inconclusive = weak or mixed curves; inactive = no such curve, though single readings can be large; an effect the other way counts as inactive or inconclusive.
How the values were obtained:
[1] = biological target: Progesterone receptor (Homo sapiens) (UniProt P06401); experiment: qHTS assay to identify small molecule agonists of the progesterone receptor (PR) signaling pathway (AID 1346784; calls by dose curve; also: nearly all actives have a fitted effect of over 30% in size)
Progesterone receptor (Homo sapiens), sequence (P06401 whole entry, looked up): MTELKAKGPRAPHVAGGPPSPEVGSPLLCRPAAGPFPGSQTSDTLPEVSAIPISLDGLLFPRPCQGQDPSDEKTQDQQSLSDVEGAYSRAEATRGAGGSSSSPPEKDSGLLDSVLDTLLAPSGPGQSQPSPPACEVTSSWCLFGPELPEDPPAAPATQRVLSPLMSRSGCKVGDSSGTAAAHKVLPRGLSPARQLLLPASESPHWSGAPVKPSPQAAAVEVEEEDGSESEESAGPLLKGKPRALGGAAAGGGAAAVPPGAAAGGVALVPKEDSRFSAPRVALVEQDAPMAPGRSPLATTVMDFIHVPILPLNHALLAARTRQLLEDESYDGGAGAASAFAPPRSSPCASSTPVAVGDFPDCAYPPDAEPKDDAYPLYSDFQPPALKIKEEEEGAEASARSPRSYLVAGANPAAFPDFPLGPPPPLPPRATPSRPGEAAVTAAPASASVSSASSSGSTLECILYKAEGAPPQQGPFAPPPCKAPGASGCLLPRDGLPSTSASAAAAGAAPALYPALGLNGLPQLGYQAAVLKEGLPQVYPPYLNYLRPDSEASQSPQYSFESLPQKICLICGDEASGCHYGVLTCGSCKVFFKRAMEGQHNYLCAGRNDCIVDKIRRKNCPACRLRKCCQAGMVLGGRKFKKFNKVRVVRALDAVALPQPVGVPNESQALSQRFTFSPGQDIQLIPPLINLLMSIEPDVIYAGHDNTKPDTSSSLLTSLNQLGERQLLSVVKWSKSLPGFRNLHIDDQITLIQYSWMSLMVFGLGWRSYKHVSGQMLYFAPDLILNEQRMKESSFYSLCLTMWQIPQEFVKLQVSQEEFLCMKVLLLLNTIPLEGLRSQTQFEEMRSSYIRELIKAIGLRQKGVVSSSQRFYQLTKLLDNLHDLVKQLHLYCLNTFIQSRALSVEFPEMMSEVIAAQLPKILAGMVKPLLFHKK
Method in brief: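 Agonist qHTS: compounds pinned onto 3,000 PR-UAS-bla HEK 293T cells per well in charcoal-stripped serum medium, 16hr at 37C, then beta-lactamase activity measured by LiveBLAzer FRET fluorescence after 2 hours at room temperature.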

[2] = biological target: Progesterone receptor (Homo sapiens) (UniProt P06401); experiment: qHTS assay to identify small molecule antagonists of the progesterone receptor (PR) signaling pathway (AID 1346795; active = well fitted inhibition curve with a large enough effect in the signal ratio in the repeat runs, not every such curve was filed as active; the % refers to the signal ratio)
Method in brief: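 Antagonist mode with agonist R5020 at 1 nM final and 16 hr incubation at 37C. Reporter was beta-lactamase driven by UAS in HEK293T (PR-UAS-bla), 2% charcoal-stripped serum; signal from LiveBLAzer FRET substrate, 2 hr at room temperature.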

[3] = qHTS assay to identify small molecule agonists of the progesterone receptor (PR) signaling pathway - cell viability counter screen (AID 1346799; calls by dose curve; also: nearly all actives have a fitted effect of over 45% in size; also: potency is read from the fitted curve at half-maximal effect)
Method in brief: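 Cytotoxicity measured by CellTiter-Glo luminescence (30 min, RT) in the same wells as the PR beta-lactamase agonist read. Those HEK293T cells had 16 h compound treatment at 37 C in 2% charcoal-stripped FBS medium.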

[4] = qHTS assay to identify small molecule antagonists of the TGF-beta/Smad signaling pathway - cell viability counter screen (AID 1346824); also: nearly all actives have a fitted effect of over 50% in size
Method in brief: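 Cytotoxicity counter-screen run in the same wells as the beta-lactamase Smad reporter read: CellTiter-Glo luminescence after 30 min at room temperature. HEK 293T SBE-bla cells had 5 hr compound exposure at 37 C with TGF-beta1 (0.25 ng/mL stock).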

[5] = qHTS assay to identify small molecule agonists of the TGF-beta/Smad signaling pathway - cell viability counter screen (AID 1346829); also: top concentration of the series differs between compounds; nearly all actives have a fitted effect of over 45% in size
Method in brief: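 Cytotoxicity counter screen: CellTiter-Glo luminescence (30 min, room temperature) measured in the SBE-bla HEK 293T reporter wells after 5 hr compound treatment at 37 C and the 2 hr substrate step.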

[6] = qHTS assay to identify small molecule agonists of the TGF-beta/Smad signaling pathway (AID 1346859; active = well fitted activation curve with a large enough effect in the signal ratio in the repeat runs, not every such curve was filed as active; the % refers to the signal ratio; also: series mostly up to about 77 µM)
Method in brief: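 Fluorescence (ex 405 nm; em 460 and 530 nm) was read 2 h after LiveBLAzer FRET substrate at RT. The preceding compound treatment of overnight-plated SBE-bla HEK293T cells lasted 5 h at 37 C.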

[7] = Human pregnane X receptor (PXR) small molecule agonists, qHTS cell viability counter screen (AID 1346977); also: nearly all actives have a fitted effect of over 50% in size; also: potency is read from the fitted curve at half-maximal effect
Method in brief: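 Same-well viability read: CellTiter-Fluor added after 23 hr compound exposure, fluorescence measured 1 hr later. Cells were PXR-Luc HepG2 seeded at 2,000/well in 5% charcoal-stripped FBS medium, rested 5 hr before dosing at 37 C.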

[8] = Caspase-3/7 induction in HepG2 cells by small molecules, qHTS assay (AID 1346978); also: nearly all actives have a fitted effect of over 15% in size; also: potency is read from the fitted curve at half-maximal effect
Method in brief: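 Caspase-3/7 induction was measured by Caspase-Glo 3/7 luminescence (30 min, room temperature) after a 17 hr compound exposure of wild-type HepG2 cells seeded at 2,000 per well and pre-incubated 5 hr.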

[9] = Caspase-3/7 induction in CHO-K1 cells by small molecules, qHTS cell viability counter screen (AID 1346979); also: nearly all actives have a fitted effect of over 35% in size; also: potency is read from the fitted curve at half-maximal effect
Method in brief: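 Cytotoxicity counter screen: CellTiter-Fluor added to compound-treated wild-type CHO-K1 cells at 16 h (37C, 5% CO2), fluorescence measured 1 h later; same wells as caspase-3/7 measurement.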

[10] = Caspase-3/7 induction in CHO-K1 cells by small molecules, qHTS assay (AID 1346980); also: nearly all actives have a fitted effect of over 15% in size
Method in brief: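 Luminescent Caspase-Glo 3/7 read (30min, room temperature) quantified apoptosis induction. Cells were wild-type CHO-K1, treated with compound for 17hr at 37 C and 5% CO2.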

[11] = Caspase-3/7 induction in HepG2 cells by small molecules, qHTS cell viability counter screen (AID 1346981); also: series mostly up to about 92 µM; nearly all actives have a fitted effect of over 30% in size
Method in brief: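 Fluorescence read-out of live-cell protease activity (CellTiter-Fluor) after 1 hr with reagent. This was measured in the same wells as the caspase-3/7 luminescence, on HepG2 cells exposed to DMSO-dissolved compounds for 16 hr at 37 C.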

[12] = biological target: Nuclear receptor subfamily 1 group I member 2 (Homo sapiens) (UniProt O75469); experiment: Human pregnane X receptor (PXR) small molecule agonists, qHTS assay (AID 1346982); also: nearly all actives have a fitted effect of over 35% in size; also: potency is read from the fitted curve at half-maximal effect
Nuclear receptor subfamily 1 group I member 2 (Homo sapiens), sequence (O75469 whole entry, looked up): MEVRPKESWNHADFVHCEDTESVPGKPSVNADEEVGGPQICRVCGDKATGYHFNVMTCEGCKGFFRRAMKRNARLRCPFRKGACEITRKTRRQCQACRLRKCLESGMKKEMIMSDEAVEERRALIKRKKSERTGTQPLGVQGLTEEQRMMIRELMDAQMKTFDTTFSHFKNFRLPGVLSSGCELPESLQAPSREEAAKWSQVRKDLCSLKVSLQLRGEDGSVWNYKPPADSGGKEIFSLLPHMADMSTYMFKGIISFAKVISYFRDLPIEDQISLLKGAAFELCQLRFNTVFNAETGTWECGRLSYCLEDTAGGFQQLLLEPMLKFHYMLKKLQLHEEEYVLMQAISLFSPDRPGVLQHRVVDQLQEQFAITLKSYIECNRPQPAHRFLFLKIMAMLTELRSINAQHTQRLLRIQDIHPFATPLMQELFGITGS
Method in brief: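 HepG2 PXR-Luc reporter line, 5% charcoal-stripped FBS; 5 hr pre-incubation, compound (DMSO) 24 hr at 37 C/5% CO2; ONE-Glo 30 min RT; luminescence read-out.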

[13] = biological target: Cytochrome P450 2D6 (Homo sapiens) (UniProt P10635); experiment: Cytochrome P450 Family 2 Subfamily D Member 6 (CYP2D6) small molecule antagonists: luciferase reporter qHTS assay (AID 1671196); also: nearly all actives have a fitted effect of over 50% in size; also: potency is read from the fitted curve at half-maximal effect
Cytochrome P450 2D6 (Homo sapiens), sequence (P10635 whole entry, looked up): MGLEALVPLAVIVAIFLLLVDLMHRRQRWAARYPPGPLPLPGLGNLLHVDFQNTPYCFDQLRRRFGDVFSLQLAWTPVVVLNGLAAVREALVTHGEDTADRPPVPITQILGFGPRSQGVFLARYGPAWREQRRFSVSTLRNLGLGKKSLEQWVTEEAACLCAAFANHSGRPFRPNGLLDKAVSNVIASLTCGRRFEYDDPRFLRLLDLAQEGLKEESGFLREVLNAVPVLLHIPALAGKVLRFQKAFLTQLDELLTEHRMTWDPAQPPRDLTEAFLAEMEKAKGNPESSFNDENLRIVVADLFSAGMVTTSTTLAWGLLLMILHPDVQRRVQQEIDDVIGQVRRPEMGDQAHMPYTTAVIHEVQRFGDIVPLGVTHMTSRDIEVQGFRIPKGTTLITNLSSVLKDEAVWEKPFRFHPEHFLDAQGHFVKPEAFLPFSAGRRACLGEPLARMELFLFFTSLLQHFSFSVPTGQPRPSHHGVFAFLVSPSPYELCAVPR
Method in brief: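 Luminogenic proluciferin substrate, CYP2D6 enzyme; 10 min RT preincubation with compound, NADPH regeneration system added, 1 h RT. Stop/detection reagent, 20 min RT, luminescence read (RLU). Signal proportional to CYP activity.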

[14] = biological target: Cytochrome P450 2C19 (Homo sapiens) (UniProt P33261); experiment: Cytochrome P450 Family 2 Subfamily C Member 19 (CYP2C19) small molecule antagonists: luciferase reporter qHTS assay (AID 1671197); also: nearly all actives have a fitted effect of over 65% in size; also: potency is read from the fitted curve at half-maximal effect
Cytochrome P450 2C19 (Homo sapiens), sequence (P33261 whole entry, looked up): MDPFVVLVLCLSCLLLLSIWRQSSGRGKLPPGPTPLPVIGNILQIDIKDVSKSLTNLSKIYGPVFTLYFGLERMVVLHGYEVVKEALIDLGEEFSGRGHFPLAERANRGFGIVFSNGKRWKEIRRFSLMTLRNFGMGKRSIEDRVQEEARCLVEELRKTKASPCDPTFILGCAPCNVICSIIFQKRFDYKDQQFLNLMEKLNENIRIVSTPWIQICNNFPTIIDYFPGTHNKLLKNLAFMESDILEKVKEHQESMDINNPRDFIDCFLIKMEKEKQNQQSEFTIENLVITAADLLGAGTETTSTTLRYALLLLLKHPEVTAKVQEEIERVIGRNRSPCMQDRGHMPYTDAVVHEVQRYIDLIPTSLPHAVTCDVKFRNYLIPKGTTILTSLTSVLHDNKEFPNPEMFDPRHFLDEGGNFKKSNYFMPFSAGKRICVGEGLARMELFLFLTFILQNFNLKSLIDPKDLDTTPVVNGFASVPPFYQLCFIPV
Method in brief: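 Luminescent readout of CYP2C19 activity: luciferin product detected 20 min after adding detection reagent. Before that, compound and enzyme-substrate mix preincubated 10 min at room temperature; NADPH-regenerating system started a 1 h, 37C reaction. Ketoconazole as positive control.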

[15] = biological target: Cytochrome P450 2C9 (Homo sapiens) (UniProt P11712); experiment: Cytochrome P450 Family 2 Subfamily C Member 9 (CYP2C9) small molecule antagonists: luciferase reporter qHTS assay (AID 1671198); also: nearly all actives have a fitted effect of over 50% in size; also: potency is read from the fitted curve at half-maximal effect
Cytochrome P450 2C9 (Homo sapiens), sequence (P11712 whole entry, looked up): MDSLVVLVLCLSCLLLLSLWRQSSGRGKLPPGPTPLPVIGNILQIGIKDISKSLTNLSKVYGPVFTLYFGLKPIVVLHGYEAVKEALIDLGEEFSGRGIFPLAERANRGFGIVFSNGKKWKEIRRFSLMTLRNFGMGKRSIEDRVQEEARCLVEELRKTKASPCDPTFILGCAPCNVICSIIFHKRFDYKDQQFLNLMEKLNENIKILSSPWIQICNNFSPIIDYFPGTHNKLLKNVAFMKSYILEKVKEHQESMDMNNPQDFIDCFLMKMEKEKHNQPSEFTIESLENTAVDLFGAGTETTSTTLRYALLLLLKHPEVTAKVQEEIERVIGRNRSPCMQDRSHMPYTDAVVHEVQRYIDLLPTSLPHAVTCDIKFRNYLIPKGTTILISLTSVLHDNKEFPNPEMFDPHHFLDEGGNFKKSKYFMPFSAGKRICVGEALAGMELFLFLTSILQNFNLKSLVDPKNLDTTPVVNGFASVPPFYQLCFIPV
Method in brief: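 Enzyme-substrate mix preincubated with compound 10 min at room temperature; reaction started with NADPH regeneration solution, 1 h 37C. Luminescent luciferin product read after 20 min detection reagent.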

[16] = qHTS assay to identify small molecule antagonists of the progesterone receptor (PR) signaling pathway - cell viability counter screen (AID 1346798); also: nearly all actives have a fitted effect of over 50% in size; also: potency is read from the fitted curve at half-maximal effect
Method in brief: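 Cytotoxicity read as CellTiter-Glo luminescence (30 min, room temperature) in the same wells as the beta-lactamase readout. HEK293T PR-UAS-bla cells in charcoal-stripped 2% FBS received compound and R5020, then 16 h at 37C, 5% CO2.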

[17] = biological target: Nuclear receptor subfamily 1 group I member 2 (Rattus norvegicus) (UniProt Q9R1A7); experiment: Rat pregnane X receptor (rPXR) activation by small molecules, qHTS assay (AID 1346983); conditions: rPXR luciferase reporter cells, One-Glo luminescence, 24 h; max activation: hits give high values; also: nearly all actives have a fitted effect of over 20% in size
Nuclear receptor subfamily 1 group I member 2 (Rattus norvegicus), sequence (Q9R1A7 whole entry, looked up): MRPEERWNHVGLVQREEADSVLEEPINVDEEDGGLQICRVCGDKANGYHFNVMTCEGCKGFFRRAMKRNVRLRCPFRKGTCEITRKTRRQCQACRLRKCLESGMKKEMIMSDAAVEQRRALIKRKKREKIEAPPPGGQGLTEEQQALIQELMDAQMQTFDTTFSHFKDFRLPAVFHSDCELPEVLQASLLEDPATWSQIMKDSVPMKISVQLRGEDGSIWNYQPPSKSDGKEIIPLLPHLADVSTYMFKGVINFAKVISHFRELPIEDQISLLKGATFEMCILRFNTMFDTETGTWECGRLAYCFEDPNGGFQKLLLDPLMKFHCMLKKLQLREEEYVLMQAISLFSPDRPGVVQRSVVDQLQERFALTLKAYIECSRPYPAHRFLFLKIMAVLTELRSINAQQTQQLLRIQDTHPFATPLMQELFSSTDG
Method in brief: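 Luminescent readout (One-Glo luciferase, 30 min room temperature) followed 24 hr compound treatment at 37 C of rPXR cells plated 2,000 per well and preincubated 5hr; qHTS format with compounds delivered in DMSO.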

[18] = biological target: Thyrotropin-releasing hormone receptor (Homo sapiens) (UniProt P34981); experiment: qHTS assay to identify small molecule antagonists of the thyrotropin-releasing hormone receptor (TRHR) signaling pathway (AID 1346877; active = well fitted inhibition curve with a large enough effect in the repeat runs, not every such curve was filed as active; also: series mostly up to about 51 µM)
Thyrotropin-releasing hormone receptor (Homo sapiens), sequence (P34981 whole entry, looked up): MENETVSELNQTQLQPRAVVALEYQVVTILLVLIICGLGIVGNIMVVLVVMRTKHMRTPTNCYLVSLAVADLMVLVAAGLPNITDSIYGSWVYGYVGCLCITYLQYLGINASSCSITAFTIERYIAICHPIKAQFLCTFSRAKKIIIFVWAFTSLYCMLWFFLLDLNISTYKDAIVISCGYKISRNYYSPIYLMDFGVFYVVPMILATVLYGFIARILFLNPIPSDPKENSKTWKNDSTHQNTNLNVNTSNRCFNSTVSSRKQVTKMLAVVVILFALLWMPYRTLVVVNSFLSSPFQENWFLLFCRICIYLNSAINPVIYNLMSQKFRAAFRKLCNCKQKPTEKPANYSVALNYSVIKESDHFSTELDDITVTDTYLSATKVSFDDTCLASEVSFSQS
Method in brief: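 HEK293/TRHR cells, 18 h, 37 °C; Ca2+ dye 2 h; cpd 5 min RT; TRH 1 nM final; fluorescence read 3 min, 1 s intervals; 15 concs, triplicate.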

[19] = biological target: Thyrotropin-releasing hormone receptor (Homo sapiens) (UniProt P34981); experiment: qHTS assay to identify small molecule agonists of the thyrotropin-releasing hormone receptor (TRHR) signaling pathway (AID 1346891; calls by dose curve; also: series mostly up to about 58 µM)
Method in brief: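 Agonist-mode intracellular calcium readout: kinetic fluorescence over 3 min at 1 s intervals after compound addition to TRHR-HEK293 cells (18 h seeded, 2 h dye-loaded at 37 C). Fifteen concentrations, triplicates.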

[20] = biological target: Nuclear receptor subfamily 1 group I member 2 (Homo sapiens) (UniProt O75469); experiment: CYP3A4 induction through human pregnane X receptor (PXR) by small molecules, qHTS assay (AID 1346984); also: nearly all actives have a fitted effect of over 40% in size
Method in brief: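 HepG2-derived DPX-2 line carrying PXR plus a CYP3A4-promoter luciferase reporter; cells plated 5 hr, compound-exposed 24 hr at 37C. CYP3A4 activity probed with 3uM (final) Luciferin-IPA for 3hr, then luciferase read after One-Glo.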

| Structure (SMILES) | outcome [1] | Potency [2] | Potency [3] | Potency [4] | Potency [5] | Potency [6] | Potency [7] | Potency [8] | Potency [9] | Potency [10] | Potency [11] | Potency [12] | Potency [13] | Potency [14] | Potency [15] | Potency [16] | max activation [17] | Potency [18] | Potency [19] | Potency [20] |
| --- | --- | --- | --- | --- | --- | --- | --- | --- | --- | --- | --- | --- | --- | --- | --- | --- | --- | --- | --- | --- |
| CCCCOCC | inactive | inactive | inactive | inactive | inactive | inactive | inactive | inactive | inactive | inactive | inactive | inactive | inactive | inactive | inactive | – | – | – | – | – |
| CC(COC(=O)c1ccccc1)OC(=O)c1ccccc1 (centres undefined) | inactive | inactive | inactive | inactive | inactive | inactive | inactive | inactive | inactive | inactive | inactive | – | – | 20 µM (active) | 15.9 µM (active) | – | – | – | – | – |
| C[C@H]1O[C@@H](O[C@H]2[C@@H](O)C[C@H](O[C@H]3[C@@H](O)C[C@H](O[C@H]4CC[C@@]5(C)[C@H](CC[C@@H]6[C@@H]5C[C@@H](O)[C@]5(C)[C@@H](C7=CC(=O)OC7)CC[C@]65O)C4)O[C@@H]3C)O[C@@H]2C)C[C@H](O)[C@@H]1O | inactive | – | 122 nM (active) and 191 nM (active) | – | – | – | inactive | inactive | inactive | inactive | inactive | – | – | – | – | 86.4 nM (active) and 121 nM (active) | -1.12% | – | – | – |
| CCN(CC)CCOc1ccc(C(O)(Cc2ccc(Cl)cc2)c2ccc(C)cc2)cc1 (centres undefined) | inactive | – | 23.7 µM (active) | – | – | inactive | 26.6 µM (active) | 33.5 µM (active) | 26.6 µM (active) | – | – | – | inactive | 38.9 µM (active) | 38.9 µM (active) | 26.6 µM (active) | -4.47% | inactive | inactive | – |
| C=CC/C=C/C/C=C/C/C=C/C | inactive | – | inactive | inactive | inactive | inactive | inactive | inactive | inactive | – | inactive | inactive | – | inactive | inactive | inactive | – | inactive | inactive | – |
| O=Cc1ccc(F)cc1 | inactive | – | inactive | inactive | – | inactive | inactive | inactive | inactive | inactive | inactive | – | 35.6 µM (active) | inactive | inactive | inactive | – | inactive | inactive | – |
| CCN(CC)CCSC(=O)C(c1ccccc1)c1ccccc1 | inactive | – | inactive | inactive | inactive | inactive | – | inactive | – | inactive | inactive | – | 4.9 µM (active) | – | 17.4 µM (active) | inactive | 3.39% and -0.327% | inactive | inactive | inactive |
| Cn1cnc2ncnc(N)c21 | inactive | – | – | inactive | inactive | inactive | inactive | inactive | – | – | inactive | inactive | – | inactive | inactive | inactive | – | inactive | inactive | – |
| C[C@@H]1CC[C@H]2C(C)(C)[C@H]3C[C@@]12CC[C@@]3(C)O | inactive | – | inactive | inactive | inactive | inactive | inactive | – | – | inactive | inactive | inactive | – | – | – | inactive | – | – | – | – |
| CNCC[C@H](Oc1cccc2ccccc12)c1cccs1 | inactive | – | 21.1 µM (active) | inactive | inactive | inactive | 29.8 µM (active) | – | – | inactive | – | – | – | – | – | 23.7 µM (active) | -8.93% | inactive | inactive | – |
| CCc1ccc(O)c(C(C)(C)C)c1 | inactive | – | – | inactive | inactive | inactive | inactive | – | – | inactive | inactive | inactive | inactive | – | 31.7 µM (active) | inactive | – | inactive | inactive | – |
| Cc1cc(C)c(C=O)c(C)c1 | inactive | – | inactive | inactive | inactive | inactive | inactive | inactive | inactive | inactive | – | 43.3 µM (active) | – | – | – | inactive | – | inactive | inactive | – |
| CC(C)N=C(N)/N=C(\N)Nc1ccc(Cl)cc1 | inactive | – | inactive | inactive | inactive | inactive | – | inactive | 11.9 µM (active) | inactive | inactive | inactive | 5.49 µM (active) | 15.5 µM (active) | – | inactive | -16.8% | inactive | inactive | inactive |
| O=Nc1ccc(NO)cc1 | inactive | – | inactive | inactive | inactive | inactive | inactive | inactive | 63.6 µM (active) | inactive | – | – | inactive | – | inactive | inactive | – | inactive | inactive | – |
| Oc1ccc(-c2ccccc2)c(Cl)c1 | inactive | – | inactive | inactive | inactive | inactive | inactive | inactive | – | inactive | – | 24.3 µM (active) | – | – | 35.6 µM (active) | inactive | – | inactive | inactive | – |

From PubChem BioAssay (Tox21)
